Screening results as filed in PubChem BioAssay.
The full list was thinned out, with hits kept by preference.
VCAM1 pot = TNF alpha stimulated VCAM1 expression potentiation | AID 808 | 93,000 tested, 0.19% active | HUVEC TNFa-stimulated VCAM-1 immunofluorescence, high-content imaging; scaled per plate to unstimulated/TNFa-only wells | activation, % at 2 µM;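 active = activation above the screen mean plus 3 SD, with well images confirming the hit on visual review, cut at about 28% in these data, passing the limit was not always enough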;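 note: signal is the number of cytoplasmic VCAM-1 stained grains per positive cell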
VCAM1 pot conf = enhancers of VCAM1 induction in HUVEC – imaging, triplicate retest, confirmation. 230 tested, under 10 active. HUVEC TNFa-stimulated VCAM-1 immunofluorescence imaging. shares compounds with VCAM1 pot. AID 1034. activation, % at 2 µM;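 active = activation above 30% in triplicate retests at 2 µM, then confirmed by visual review of the well images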
Of the large screens only hits and unclear results are named; the others gave an inactive call (follow-up assays come after a bar, where shown).

Cc1cc(C=O)c(C)n1CC1CCCO1 (stereo not given)	none
CCOC(=O)c1[nH]c(C)c(C(=O)N2CCC3(CC2)OCCO3)c1C	VCAM1 pot 117 | VCAM1 pot conf inactive
Cc1ccc(-c2nc3ccccc3c(=O)n2-c2nccs2)cc1	VCAM1 pot 56 | VCAM1 pot conf inactive
Cc1occc1C(=O)N1CCC2(CC1)OCCO2	none
CCCC(C)C1(CC)C(=O)NC(=Nc2ccccc2OC)NC1=O (stereo not given)	none
C/C(Cl)=C/CC1(CN2CCCC2=O)C(=O)NC(=O)NC1=O	VCAM1 pot 106 | VCAM1 pot conf inactive
CCCCC(=O)C1C(=O)NC(=O)NC1=O	none
CCOP(=S)(OCC)c1ccc(N(C)C)cc1	none
CS(=O)(=O)N1CCCC(C(=O)N2CCC3(CC2)OCCO3)C1 (stereo not given)	none
COc1ccc(Cl)cc1NC1=NCC(C)S1 (stereo not given)	none
C=CCn1c(O)c(C(C)=NCc2cc(OC)cc(OC)c2)c(=O)[nH]c1=O	none
CC(Cc1ccccc1)NC(=O)NC(C)Cc1ccccc1 (stereo not given)	VCAM1 pot 33 | VCAM1 pot conf inactive
COc1ccc(OP(=O)(Nc2ccccc2)Nc2ccccc2)cc1	none
CCC12CN3CCN(CC(C3)/C1=N\O)C2	none
O=C(Nc1ccccc1OC(=O)N1CCOCC1)N1CCOCC1	none
COC(=O)c1cc2c(s1)=NC=NP=2(N1CCOCC1)N1CCOCC1	none
Cc1ccc(C2(O)CC(C)N(C)CC2C)cc1 (stereo not given)	none
Cc1cc(C)c(NC2=NCCCS2)c(C)c1	none
COc1ccc(/C=C2\C(=N\O)C3CCN2CC3)cc1	none
O=C1CN(C(=O)CN2CCCCC2)C(c2ccccc2)c2cc(Br)ccc2N1 (stereo not given)	none
